# Compound activity as filed in PubChem.
# In the library only some 3.1% were active in any assay of this set; here they are far more common.
# FadD28 FP inh = inhibitors of FadD28 bisubstrate probe binding, primary screen, biochemical, fluorescence polarization, single point | Mycobacterium tuberculosis FadD28 fatty-acid-AMP ligase | inhibition, % at 12.5 µM | 360,000 compounds, 0.22% hits | AID 588549, 2011; in the data active means inhibition above about 8.5%, passing the limit was not always enough
# FBA Mtb inh = Mtb FBA enzyme inhibitors, primary screen, biochemical, fluorescence, strain H37Rv | AID 588726, 2011 | purified M. tuberculosis FBA, fluorescence read-out | inhibition, % at 1 µM | Fructose-bisphosphate aldolase (Mycobacterium tuberculosis (strain ATCC 25618 / H37Rv)), … | 360,000 compounds, 2.3% hits;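 further: 0% = vehicle and 100% = reference inhibitor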
# Target sequence (P9WQA3 whole entry, looked up): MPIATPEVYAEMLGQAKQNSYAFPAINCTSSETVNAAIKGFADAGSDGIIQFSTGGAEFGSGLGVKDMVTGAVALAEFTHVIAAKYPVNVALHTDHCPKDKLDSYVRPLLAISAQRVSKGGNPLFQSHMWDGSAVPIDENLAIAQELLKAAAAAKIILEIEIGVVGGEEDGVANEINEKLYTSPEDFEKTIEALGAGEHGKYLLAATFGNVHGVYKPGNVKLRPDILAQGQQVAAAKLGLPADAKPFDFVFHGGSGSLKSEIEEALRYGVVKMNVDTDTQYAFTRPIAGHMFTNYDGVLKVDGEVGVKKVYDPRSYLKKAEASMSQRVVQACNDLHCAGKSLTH
# GDH-TPI counter-1 = GDH-TPI coupling enzyme inhibitors, primary screen, artefact control for M. tuberculosis FBA inhibitor project, biochemical, absorbance, full deck; 360,000 compounds, 1.2% hits; GDH-TPI coupled enzyme counterscreen, NADH absorbance; inhibition, % at 4.8 µM; in the data active means inhibition above about 30%;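 further: 0% = DMSO wells and 100% = wells lacking the enzyme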
# SARS 3CLpro inh = SARS-CoV 3CLpro protease inhibitors, primary screen, biochemical, quenched FRET; Replicase polyprotein 1ab (Severe acute respiratory syndrome coronavirus), P0C6X7; recombinant SARS-CoV 3CLpro, quenched FRET peptide cleavage; inhibition, % at 6 µM; 290,000 compounds, 0.14% hits; in the data active means inhibition above about 12%
# Mtb BioA inh = M. tuberculosis BioA enzyme inhibitors, primary screen, biochemical, plate reader, single point, HTS; 7,8-diaminopelargonic acid synthase BioA (Mycobacterium tuberculosis); purified M. tuberculosis BioA enzyme; inhibition, % at 9.99 µM; 360,000 compounds, 0.096% hits; AID 602481, 2012; in the data active means inhibition above about 40%
# Mtb FBA confirm = M. tuberculosis aldolase blockers, biochemical, fluorescence, strain H37Rv, confirmation; shares compounds with FBA Mtb inh; 5,600 compounds, 78% hits; AID 651616, 2012; inhibition, % at 1 µM; purified M. tuberculosis FBA, fluorescence read-out;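 further: 0% = vehicle wells and 100% = reference inhibitor wells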
# GDH-TPI counter-2 = GDH-TPI coupling enzyme inhibitors, artefact control for M. tuberculosis FBA inhibitor project, biochemical, fluorescence, high throughput | shares compounds with FBA Mtb inh | GDH-TPI coupled enzyme counterscreen | inhibition, % at 1 µM | 5,600 compounds, 81% hits; in the data active means inhibition above about 10%
# GDH-TPI dose = GDH-TPI coupling enzyme inhibitors, dose response, artefact control for M. tuberculosis FBA inhibitor project, biochemical, fluorescence, IC50 | GDH-TPI coupled enzyme assay, artifact counterscreen | IC50, µM | 170 compounds, 79% hits | shares compounds with FBA Mtb inh; call rule not given here
# * = called active by the depositor; i = inactive; / = not tested or not shown; + = active, no number. Unless noted, no stated cut-off is given here; in the data, active means inhibition above about 27%; inactive means the rest.
SMILES,FadD28 FP inh,FBA Mtb inh,GDH-TPI counter-1,SARS 3CLpro inh,Mtb BioA inh,Mtb FBA confirm,GDH-TPI counter-2,others
CO[C@@H]1CN(C)C(=O)c2ccc(NC(=O)c3ccccc3F)cc2OC[C@H](C)NC[C@@H]1C,/,/,/,/,2,/,/,
Cc1cc(=O)oc2cc3c(cc12)OCCO3,0,62*,8,0,/,196*,162*,
O=S(=O)(NCc1ccc(F)cc1)c1ccc(-c2cnc(C3CC3)o2)cc1,0,29*,15,0,-2,19,16*,
COc1ccc(S(=O)(=O)Nc2ccc3c(c2)C(=O)N([C@@H](C)CO)C[C@H](C)[C@@H](CN(C)Cc2ccc(-c4ccccc4)cc2)O3)cc1,/,/,/,/,-3,/,/,
Cc1ccc2[nH]c(-c3cccc(F)c3)cc(=O)c2c1,-1,11,15,1,1,/,/,
O=C(NCc1ccco1)c1cc2nc(-c3cccs3)cc(C(F)(F)F)n2n1,-1,37*,21,-5,5,3,-1,
CC1=C(C(=O)N2CCOCC2)C(c2ccccc2F)C2=C(CCCC2=O)N1 (configuration not stated),-3,28*,14,5,-1,92*,61*,
N#CCCn1cc(C(=O)Nc2ccc(C(=O)O)cc2)c(-c2ccc([N+](=O)[O-])cc2)n1,-4,1,14,-2,/,/,/,
CCCC(=O)Nc1ccc(-c2nc3ncccc3o2)cc1,-2,87*,30,2,-1,21,17*,
Cn1ccc2c(-c3ccc(C(C)(C)C)cc3)cc3c(c21)C1CCC3O1 (configuration not stated),0,11,/,/,-2,/,/,
C=C1c2cc(OC)ccc2NC(=O)N1CC,0,34*,13,4,-1,3,2,
NC1=NN=C(N2N=C(c3ccc(Br)cc3)CC2(O)C(F)(F)F)n2ncnc2C1 (configuration not stated),1,56*,5,0,/,-1,-2,
Nc1cc(-c2nc3ncccc3o2)ccc1Cl,0,38*,23,2,1,87*,71*,
Nc1nc2sc3c(c2cc1C(=O)N1CCOCC1)CCCC3,-1,32*,1,0,3,56*,54*,
CCn1c(SCc2ccccc2Cl)nc2nc3c(cc2c1=O)CCCC3,-3,28*,3,7,-1,85*,61*,
CC(C)NC(=O)NCC[C@H]1CC[C@H](NC(=O)Nc2ccccc2)[C@H](CO)O1,/,/,/,/,1,/,/,
CCCCc1cc(=O)oc2cc(C)cc(OC(C)C(=O)NCc3ccncc3)c12 (configuration not stated),0,42*,1,-1,/,109*,76*,
O=C(C[C@@H]1C[C@H]2c3cc(NS(=O)(=O)c4ccccc4)ccc3O[C@H]2[C@H](CO)O1)NCC1CC1,/,/,/,/,-4,/,/,
O=C(NCC[C@H]1CC[C@@H](NC(=O)c2cnccn2)[C@@H](CO)O1)Nc1ccc(F)cc1,/,/,/,/,4,/,/,
CCOc1ccc(-c2cc(C(=O)N3CCN(c4ccccn4)CC3)c3ccccc3n2)cc1,-2,3,11,-2,-2,/,/,
Cc1ccccc1C(=O)N1CCN(c2nc(N3CCOCC3)nc(N3CCOCC3)n2)CC1,1,0,0,-1,-2,/,/,
C[C@H]1COc2c(N3CCN(C)CC3)c(F)cc3c(=O)c(C(=O)O)cn1c23,1,55*,21,0,-4,+,162*,
Cc1ccccc1S(=O)(=O)N1C[C@H](O)COC[C@@H]2O[C@@H](CC(=O)O)CC[C@H]21,/,/,/,/,-1,/,/,
CN1C(=O)c2ccccc2N(C)C1c1cccc(O)c1 (configuration not stated),-4,59*,-2,1,1,0,-4,
O=C(CSc1n[nH]c(=O)[nH]c1=O)N/N=C/C=C\c1ccccc1,1,-4,13,-1,-1,/,/,
SMILES,FadD28 FP inh,FBA Mtb inh,GDH-TPI counter-1,SARS 3CLpro inh,Mtb BioA inh,Mtb FBA confirm,GDH-TPI counter-2,others
COCCNC(=O)C1(C)Cc2c(-c3ccc(N(C)C)cc3)ccnc2O1 (configuration not stated),-2,32*,15,/,1,128*,104*,
COc1ccc2[nH]c3c(=O)n(Cc4ccncc4)cnc3c2c1,-5,101*,0,-6,/,20,5,GDH-TPI dose=1.9*
CCOC(=O)COc1nc(-c2ccccc2)cc(-c2ccco2)c1C#N,-3,58*,13,-2,/,138*,127*,
CCCCNC(=O)c1cc2cc(OC)ccc2[nH]1,-2,49*,12,2,0,-4,-7,
CO[C@@H]1CN(C)C(=O)c2ccc(NC(C)=O)cc2OC[C@H](C)N(Cc2cncnc2)C[C@@H]1C,/,/,/,/,-3,/,/,
C[C@H]1CN([C@@H](C)CO)C(=O)c2cccc(NS(=O)(=O)c3cn(C)cn3)c2O[C@@H]1CN(C)C(=O)NC1CCCCC1,/,/,/,/,-1,/,/,
CC(=O)NN1C(=O)c2ccccc2NC1c1ccccn1 (configuration not stated),-2,27*,0,2,-2,14,10,GDH-TPI dose=6*
CN(CC(=O)Nc1cccc(F)c1)C(=O)c1cc(-c2ccco2)nc2ccccc12,0,75*,11,/,/,+,170*,
C=CCOc1ccc(CC2C(=O)N(C)C(=O)N(C)C2=O)cc1,-2,0,-5,1,/,/,/,
O=C(Nc1cccc2ccccc12)N1CCOCC1,-2,45*,-2,-2,-2,122*,88*,
CC1=C(C(=O)OC(C)C)C(c2cccnc2)C2=C(CCCC2=O)N1 (configuration not stated),-5,36*,15,-5,7,3,-2,
CC(C)(C)[S@](=O)N1Cc2cc(C(=O)NCc3ccncc3)nc(-c3cccc(-c4ccc(C#N)cc4)c3)c2[C@@H]1CCO,/,/,/,/,10,/,/,
C[C@@H]1CN([C@H](C)CO)C(=O)Cc2cc(NC(=O)Cc3ccccc3)ccc2O[C@@H]1CN(C)Cc1ccc2c(c1)OCO2,/,/,/,/,1,/,/,
c1ccc2c(-c3cnc4cccnn34)cncc2c1,-1,40*,16,/,0,188*,106*,
C[C@@H]1CN([C@H](C)CO)S(=O)(=O)c2ccc(-c3ccc(C#N)cc3)cc2O[C@H]1CN(C)C(=O)CN(C)C,/,/,/,/,0,/,/,
